# Test results reported in ChEMBL document CHEMBL3988442, “University of Dundee, Small-Polar-MMV Screening Library” (2021).
# The whole screen tested about 69,000 compounds, of which about 1,000 (1.4%) showed an effect of 50% or more. The sample as a whole holds a higher share of strong results than the screen did.
# Tested on: Leishmania donovani
# Assay: Leishmania intramacrophage assay
# Type: functional, organism-based
# Set-up: scale not given: in the data most compounds retested in dose-response had high values
compound,measurement,setting,value
CCC(C)Oc1ccc(CNCCNS(C)(=O)=O)cc1Cl (stereo unspecified),Percent Effect,"30.3 µM, […]",32.76%
N#Cc1cccc(C(=O)N2C[C@H]3CC[C@@H]2CN(C(=O)C2CCC2)C3)c1,Percent Effect,"30.3 µM, […]",15.5%
Cc1noc(C)c1CN(C)C(=O)CCn1c(=O)n(C)c2ccccc21,Percent Effect,"30.3 µM, […]",50.75%
O=C(O)C(F)(F)F.O=C1CC2(CCCCN2CC2CC2)CN1c1ccccc1 (stereo unspecified),Percent Effect,"30.3 µM, […]",20.41%
CSCC1CCN(C(=O)c2ccccc2NCc2cccnc2)C1 (stereo unspecified),Percent Effect,"30.3 µM, […]",-38.07%
CN1CCN(c2nsc(-c3cccnc3)c2C#N)CC1,Percent Effect,"30.3 µM, […]",11.24%
CNC(=O)N1CC[C@H]2N(C)CC[C@@]2(C(=O)Nc2ccccc2)CC1,Percent Effect,"30 µM, 30.03 µM",11.56%
Cc1nc(CN2CCc3ncnc(-c4ccncc4)c3CC2)cs1.O=C(O)C(F)(F)F.O=C(O)C(F)(F)F,Percent Effect,"30.3 µM, […]",3.502%
Cc1ccc(CC(=O)NCC(O)c2ccc(Cl)cc2Cl)cn1 (stereo unspecified),Percent Effect,"30.3 µM, […]",-16.89%
Cc1ccccc1OCC1CCCN(c2cc(N)nc(N)n2)C1 (stereo unspecified),Percent Effect,"30.3 µM, […]",98.85%
Cc1cnn(-c2ccc(S(=O)(=O)N(C)CC(C)(CO)CO)cc2F)c1,Percent Effect,"30.3 µM, […]",-120.1%
Cc1ccccc1CC1(CO)CCCN(c2ncnc3sccc23)C1 (stereo unspecified),Percent Effect,"30.3 µM, […]",67.14%
COc1cccc(Nc2nc(C3CCCNC3)c3ccccn23)c1.Cl (stereo unspecified),Percent Effect,"30.3 µM, […]",2.866%
COCCNc1nc(C2CCCC2)nc2c1CCNCC2,Percent Effect,"30 µM, 30.03 µM",63.78%
c1ccc(OCCNCc2cccs2)nc1,Percent Effect,"30.3 µM, […]",46.82%
Cl.O=C(Nc1cc(C(F)(F)F)c[nH]c1=O)C1CCCCN1 (stereo unspecified),Percent Effect,"30.3 µM, […]",10.48%
Cn1cc(C2CC(=O)NC23CCN(C(=O)Cc2ccccn2)CC3)cn1.O=C(O)C(F)(F)F (stereo unspecified),Percent Effect,"30.3 µM, […]",2.376%
CC(NCc1ccc(OCC(N)=O)cc1)c1ccc2c(c1)CCCC2 (stereo unspecified),Percent Effect,"30.3 µM, […]",72.53%
CCc1cc(N2CCC(NCCc3nc(C)c(C)s3)CC2)nc(C)n1,Percent Effect,"30.3 µM, […]",22.72%
CN[C@@H](CO)C(=O)NCc1cc2n(n1)CCCN(C1CCCCC1)C2,Percent Effect,"30.3 µM, […]",3.405%
O=C(c1cocn1)N1CCC[C@]2(C[C@@H](OCC3CC3)CO2)C1,Percent Effect,"30.3 µM, […]",14.29%
Cc1cnn(CCNCC(O)c2ccc(F)c(F)c2)c1 (stereo unspecified),Percent Effect,"30.3 µM, […]",-10.99%
CCNC(=O)c1ccnc(N2CCCC(COc3ccccc3C)C2)c1 (stereo unspecified),Percent Effect,"30.3 µM, […]",33.05%
CCN(CCSc1ccccc1)C(=O)c1cn([C@H]2CC[C@@H](N)CC2)nn1,Percent Effect,"30.3 µM, […]",13.68%
CC(C)Nc1nc2c(cc1C(=O)NCC1CC1)CCNCC2.O=C(O)C(F)(F)F.O=C(O)C(F)(F)F,Percent Effect,"30 µM, 30.03 µM",30.72%
Cc1cccc(CN2CCc3ncnc(N4CCCC4)c3CC2)n1.O=C(O)C(F)(F)F,Percent Effect,"30.3 µM, […]",43.68%
COc1ccc(CN2C[C@@H](CN(C)C)[C@@H](CO)C2)cc1OC,Percent Effect,"30.3 µM, […]",51.5%
Cc1cc(Nc2cnccn2)nc(C2CCCN(CCO)C2)n1 (stereo unspecified),Percent Effect,"30.3 µM, […]",56.31%
COc1cccc(CN(C)C(=O)c2ccc(NC(C)=O)s2)c1OC,Percent Effect,"30.3 µM, […]",52.82%
CN(C)CC1(O)CCCN(c2noc(-c3ccccc3)n2)CC1 (stereo unspecified),Percent Effect,"30.3 µM, […]",2.473%
C[C@H]1C[C@H]2CN(C(=O)c3cccc4c3OCCO4)CC[C@H]2O1,Percent Effect,"30.3 µM, […]",-11.14%
NC(=O)C1CCN(C(=O)Cc2ccc(Cl)c(Cl)c2)CC1,Percent Effect,"30.3 µM, […]",12.37%
CCS(=O)(=O)CCNC1CCN(c2nc3ccc(Cl)cc3s2)CC1,Percent Effect,"30.3 µM, […]",66.16%
O=S(=O)(c1ccccc1)N1CCC2(CCCN2Cc2ccccc2Cl)C1 (stereo unspecified),Percent Effect,"30.3 µM, […]",52.23%
CC(C)Cc1cc(CC2(NCc3ccccc3Cl)COC2)no1,Percent Effect,"30.3 µM, […]",8.785%
FC(F)(F)COc1cccc(-c2nc3c([nH]2)CCNC3)c1,Percent Effect,"30.3 µM, […]",27.16%
COc1ccccc1CNCc1nn(-c2ccccc2)c2c1CCC2,Percent Effect,"30.3 µM, […]",72.37%
Cc1nn(C)c(C)c1-c1cnc(C2CCCN(S(C)(=O)=O)C2)cn1 (stereo unspecified),Percent Effect,"30.3 µM, […]",19.29%
CCn1ccnc1CN(C)c1nc(-c2ccc(Cl)cc2)nc2c1CNC2,Percent Effect,"30.3 µM, […]",20.89%
CN(Cc1ccccn1)C(=O)[C@H]1CO[C@H]2CCN(CC3CC3)C[C@H]2C1.O=C(O)C(F)(F)F.O=C(O)C(F)(F)F,Percent Effect,"30.3 µM, […]",67.47%
Cc1ccccc1OCn1ccc(C(=O)NCCN2CCOCC2)n1,Percent Effect,"30.3 µM, […]",-13.65%
CNc1cc(CNC(=O)c2ccccc2)nc(-c2ccncc2)n1,Percent Effect,"30 µM, 30.03 µM",35.29%
CCn1c(N)nc2cc(C(=O)NCCc3ccccc3F)cnc21,Percent Effect,"30.3 µM, […]",-34.47%
CC(=O)Nc1ccc(C(=O)N(C)Cc2cccc(F)c2)s1,Percent Effect,"30.3 µM, […]",-28.94%
O=C(C1CCCO1)N1CCC2(CC1)COCCN(Cc1ccncc1)C2.O=C(O)C(F)(F)F.O=C(O)C(F)(F)F (stereo unspecified),Percent Effect,"30.3 µM, […]",14.9%
CC(O)CN1CCN(C(=O)c2ccc3c(c2)COC3)CC1 (stereo unspecified),Percent Effect,"30 µM, 30.03 µM",9.428%
Cc1ccc(CNC2(Cc3cc(CC(C)C)on3)COC2)o1,Percent Effect,"30.3 µM, […]",-12.32%
Cc1nn(C)c(C)c1-c1c(-c2ccccc2)ncn1[C@H](CO)C(=O)O,Percent Effect,"30.3 µM, […]",46.15%
COCCN1CCCCC12CC(=O)N(c1ccccc1OC)C2.O=C(O)C(F)(F)F (stereo unspecified),Percent Effect,"30.3 µM, […]",20.15%
Cc1ccc(C(=O)N2CCC3(CCC(=O)N(CC(N)=O)C3)CC2)cc1,Percent Effect,"30.3 µM, […]",-8.473%
COCc1noc(CNc2nc(C3CCCC3)nc3c2CCNCC3)n1,Percent Effect,"30.3 µM, […]",8.376%
COc1ccccc1Nc1nc2c(C)nn(C)c2c(=O)n1C,Percent Effect,"30.3 µM, […]",-67.83%
NCCc1n[nH]c(=O)n1-c1cccc(Cl)c1Cl,Percent Effect,"30.3 µM, […]",4.495%
C[C@H](NC(=O)c1cnc(-c2ccccc2)nc1O)C(N)=O,Percent Effect,"30.3 µM, […]",12.89%
CC(C)c1noc(-c2ccc(NCC3CCCOC3)nc2)n1 (stereo unspecified),Percent Effect,"30.3 µM, […]",22.02%
OCc1cn(Cc2cccc(F)c2)nn1,Percent Effect,"30.3 µM, […]",6.732%
CC(Cc1cccnc1)Nc1ncnc2cccc(F)c12 (stereo unspecified),Percent Effect,"30.3 µM, […]",5.204%
CCn1cc(-c2cc(-c3ccn(C)c3)nc(N)c2C#N)cc1C#N,Percent Effect,"30.3 µM, […]",62.07%
O=S(=O)(NCCc1c[nH]c2ccc(F)cc12)C1CCOCC1,Percent Effect,"30.3 µM, […]",23.05%
CCc1nccn1-c1cccc(C2CCCN2)n1.Cl.Cl (stereo unspecified),Percent Effect,"30.3 µM, […]",6.16%
COCCNc1nc2c(c(NCC3CCOC3)n1)CCNCC2 (stereo unspecified),Percent Effect,"30.3 µM, […]",32.27%
CNc1cncc(C2CCCN2C(=O)CCn2ccnc2)n1 (stereo unspecified),Percent Effect,"30.3 µM, […]",1.152%
CC(C)N(C)C(=O)C1CSCN1S(=O)(=O)c1cc(Cl)ccc1Cl (stereo unspecified),Percent Effect,"30.3 µM, […]",6.679%
Cc1cnn(CC(=O)N2CCC(c3ccn4nccc4n3)CC2)c1,Percent Effect,"30.3 µM, […]",-6.355%
Cc1noc([C@@]23CCO[C@@H]2CCN(S(=O)(=O)c2cccnc2)C3)n1,Percent Effect,"30.3 µM, […]",57.7%
CC(C)CN(Cc1ccsc1)C(=O)CCCn1cncn1,Percent Effect,"30.3 µM, […]",40.23%
Cc1ncc(CN(C)C2CCCN(CCc3ccccc3)C2)n1C (stereo unspecified),Percent Effect,"30.3 µM, […]",22.06%
Cc1noc([C@H]2C[C@@H]3CCN(C(=O)C4CCOCC4)C[C@H]3O2)n1,Percent Effect,"30 µM, 30.03 µM",-8.466%
CSc1nccc(N2CCC3(CCCN(Cc4ccc(F)cc4)C3)C2)n1 (stereo unspecified),Percent Effect,"30.3 µM, […]",14.67%
Cc1cn2c(n1)C(CNCc1ccc(C)s1)CCC2 (stereo unspecified),Percent Effect,"30.3 µM, […]",-5.269%
Cc1cn2c(n1)C(CNCC1=Cc3cc(Cl)ccc3OC1)CCC2 (stereo unspecified),Percent Effect,"30.3 µM, […]",69.51%
Cc1cn2c(n1)C(CNCC1=Cc3ccccc3OC1)CCC2 (stereo unspecified),Percent Effect,"30.3 µM, […]",8.139%
CCc1ocnc1C(=O)N1CCCC(n2nc(C)nc2C)C1 (stereo unspecified),Percent Effect,30 µM,15.71%
NC(=O)c1cn[nH]c1C1CCCN1C(=O)COc1ccccc1 (stereo unspecified),Percent Effect,"30.3 µM, […]",17.94%
CC(NC(=O)CCCc1nc(C(C)(C)C)no1)c1ccccn1 (stereo unspecified),Percent Effect,30 µM,-2.756%
Cc1nc(CN2C(=O)CC[C@@H]3[C@H]2CCN3C2CCOC2)cs1.O=C(O)C(F)(F)F (stereo partly specified),Percent Effect,"30.3 µM, […]",-26.48%
COC(=O)C(NC(=O)COC1CCCC1)c1cc(F)ccc1F (stereo unspecified),Percent Effect,"30 µM, 30.03 µM",54.06%
COC(=O)C(NC(=O)C1CCCC1)c1cc(F)ccc1F (stereo unspecified),Percent Effect,30 µM,13.67%
COC(=O)C(NC(=O)CC(C)C)c1cc(F)ccc1F (stereo unspecified),Percent Effect,30 µM,17.07%
O=C1CC2(CCCCN2C(=O)c2ccsc2)CN1CC1CC1 (stereo unspecified),Percent Effect,"30 µM, 30.03 µM",15.53%
Cc1cnn(CC(=O)Nc2cc(-n3nnnc3C3CC3)ccc2F)c1,Percent Effect,"30.3 µM, […]",1.472%
Cc1nn(C)c2nc(N3CCCCC3c3nccs3)sc12 (stereo unspecified),Percent Effect,"30.3 µM, […]",21.88%
Cc1nn(C)c2nc(N3CCCC3c3nccs3)sc12 (stereo unspecified),Percent Effect,"30.3 µM, […]",4.253%
Cc1nn(C)c2nc(N3CCCCC3c3ccc(F)cc3)sc12 (stereo unspecified),Percent Effect,"30.3 µM, […]",66.72%
CCC(C)NC(=O)c1cc(Br)c2c(c1)OCCO2 (stereo unspecified),Percent Effect,30 µM,30.6%
Cn1nc(COc2cccnc2)c2c1CCN(CC1CC1)C2.O=C(O)C(F)(F)F.O=C(O)C(F)(F)F,Percent Effect,"30.3 µM, […]",98.75%
COCCN1CCc2c(c(COc3cccnc3)nn2C)C1.O=C(O)C(F)(F)F.O=C(O)C(F)(F)F,Percent Effect,"30.3 µM, […]",24.9%
Cn1nc(COc2cccnc2)c2c1CCN(Cc1ccco1)C2.O=C(O)C(F)(F)F.O=C(O)C(F)(F)F,Percent Effect,"30.3 µM, […]",17.65%
NC(=O)c1ccc(N2CCCCC2)c(NC(=O)c2cc(F)ccc2F)c1,Percent Effect,"30.3 µM, […]",-1.673%
NC(=O)c1ccc(N2CCCCC2)c(NC(=O)c2cc(Br)ccc2Cl)c1,Percent Effect,"30.3 µM, […]",19.23%
NC(=O)c1ccc(N2CCCCC2)c(NC(=O)c2cc(Br)ccc2F)c1,Percent Effect,"30 µM, 30.03 µM",59.99%
Cc1nnsc1C(=O)N1CCCC(c2nccn2Cc2cscn2)C1 (stereo unspecified),Percent Effect,"30.3 µM, […]",-3.035%
Cn1cc(CN2C[C@@H]3COC[C@]3(CNC(=O)c3ccco3)C2)cn1.O=C(O)C(F)(F)F,Percent Effect,"30.3 µM, […]",-2.896%
Cc1ccsc1CN1C[C@@H]2COC[C@]2(CNC(=O)c2ccco2)C1.O=C(O)C(F)(F)F,Percent Effect,"30.3 µM, […]",31.86%
O=C(NC[C@]12COC[C@H]1CN(Cc1cccc(F)c1)C2)c1ccco1,Percent Effect,"30.3 µM, […]",61.24%
CNC(=O)NCC(CO)Cc1ccccc1OC(F)(F)F (stereo unspecified),Percent Effect,"30.3 µM, […]",7.334%
CC(c1cccc(-c2ncccc2C#N)c1)N(C)C (stereo unspecified),Percent Effect,"30.3 µM, […]",54.7%
CC(c1cccc(-c2ncc(C#N)c(N)n2)c1)N(C)C (stereo unspecified),Percent Effect,"30.3 µM, […]",-18.48%
CC(c1cccc(-c2ncccc2F)c1)N(C)C (stereo unspecified),Percent Effect,"30.3 µM, […]",42.01%
Cc1cccc(C(=O)N2C[C@@H]3[C@H](CC(=O)Nc4cccnc4)[C@@H]3C2)n1.O=C(O)C(F)(F)F.O=C(O)C(F)(F)F,Percent Effect,"30.3 µM, […]",3.537%
N#Cc1ccnc(N2CCN(C(=O)c3ccc4c(c3)CCO4)CC2)c1,Percent Effect,"30.3 µM, […]",-46.75%
